# Reference: the supplement of paper PMC12282887
# ± gives the standard deviation of the averaged measurements.
# How the values were obtained:
# Test in all cases: promoter activity interaction Z-score (Lux/OD deviation from empty-vector control); higher = stronger promoter induction by the compound
# [1] = test system: E. coli BW25113 acrABp lux reporter
# How it was run: (§1)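 Every compound was given at four 1:2 dilutions, in biological duplicates, to E. coli BW25113 carrying low-copy luxCDABE promoter reporters in wild-type or single-gene deletion backgrounds. Growth in 40 µl LB Lennox in 384-well plates at 37°C was followed by OD600 and luminescence readings every 30 min for 12 h, integrated over 0–8 h for wild type and 1–9 h for deletion strains, with wells below 10% of the median growth value excluded. Scores are Z-transformed residuals of growth-normalised luminescence fitted against a control.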
# [2] = test system: E. coli BW25113 micFp lux reporter
# How it was run: as §1
# [3] = test system: E. coli BW25113 ompFp lux reporter
# How it was run: as §1
# [4] = test system: E. coli BW25113 robp lux reporter
# How it was run: as §1
# [5] = test system: E. coli BW25113 soxSp lux reporter
# How it was run: as §1
# [6] = test system: E. coli BW25113 tolCp lux reporter
# How it was run: as §1
# [7] = 13.5 µg/ml, genetic background: wild type
# [8] = 13.5 µg/ml, genetic background: ΔmarA
# [9] = 13.5 µg/ml, genetic background: Δrob
# [10] = 13.5 µg/ml, genetic background: ΔsoxS
# [11] = 26.9 µg/ml, genetic background: wild type
# [12] = 26.9 µg/ml, genetic background: ΔmarA
# [13] = 26.9 µg/ml, genetic background: Δrob
# [14] = 26.9 µg/ml, genetic background: ΔsoxS
# [15] = 53.9 µg/ml, genetic background: wild type
# [16] = 53.9 µg/ml, genetic background: ΔmarA
# [17] = 53.9 µg/ml, genetic background: Δrob
# [18] = 53.9 µg/ml, genetic background: ΔsoxS
# [19] = 107.7 µg/ml, genetic background: wild type
# [20] = 107.7 µg/ml, genetic background: ΔmarA
# [21] = 107.7 µg/ml, genetic background: Δrob
# [22] = 107.7 µg/ml, genetic background: ΔsoxS
smiles,measurement,setting,value
CC(=O)O[C@H]1C[C@@]2(C)[C@@H](C[C@@H](O)[C@H]3[C@@]4(C)CC[C@@H](O)[C@@H](C)[C@@H]4CC[C@@]32C)/C1=C(\CCC=C(C)C)C(=O)O [Fusidic acid],promoter activity interaction Z-score,[1]; [7],-0.2451 ± 0.00049
same,promoter activity interaction Z-score,[1]; [8],0.318 ± 0.51
same,promoter activity interaction Z-score,[1]; [9],0.252 ± 0.008
same,promoter activity interaction Z-score,[1]; [10],0.129 ± 0.4
same,promoter activity interaction Z-score,[1]; [11],0.0211 ± 0.13
same,promoter activity interaction Z-score,[1]; [12],0.239 ± 0.78
same,promoter activity interaction Z-score,[1]; [13],0.206 ± 0.18
same,promoter activity interaction Z-score,[1]; [14],0.227 ± 0.21
same,promoter activity interaction Z-score,[1]; [15],0.215 ± 0.26
same,promoter activity interaction Z-score,[1]; [16],-0.794 ± 0.83
same,promoter activity interaction Z-score,[1]; [17],0.292 ± 0.025
same,promoter activity interaction Z-score,[1]; [18],0.624 ± 0.086
same,promoter activity interaction Z-score,[1]; [19],0.448 ± 0.38
same,promoter activity interaction Z-score,[1]; [20],-0.757 ± 0.87
same,promoter activity interaction Z-score,[1]; [21],0.221 ± 0.22
same,promoter activity interaction Z-score,[1]; [22],0.66 ± 0.14
same,promoter activity interaction Z-score,[2]; [7],-0.214 ± 0.048
same,promoter activity interaction Z-score,[2]; [8],-0.0141 ± 0.037
same,promoter activity interaction Z-score,[2]; [9],-0.006 ± 0.044
same,promoter activity interaction Z-score,[2]; [10],-0.317 ± 0.02
same,promoter activity interaction Z-score,[2]; [11],-0.0316 ± 0.083
same,promoter activity interaction Z-score,[2]; [12],0.0308 ± 0.044
same,promoter activity interaction Z-score,[2]; [13],0.011 ± 0.0025
same,promoter activity interaction Z-score,[2]; [14],-0.033 ± 0.14
same,promoter activity interaction Z-score,[2]; [15],0.0882 ± 0.31
same,promoter activity interaction Z-score,[2]; [16],-0.146 ± 0.084
same,promoter activity interaction Z-score,[2]; [17],0.0235 ± 0.18
same,promoter activity interaction Z-score,[2]; [18],0.413 ± 0.28
same,promoter activity interaction Z-score,[2]; [19],-0.681 ± 0.064
same,promoter activity interaction Z-score,[2]; [20],-0.356 ± 0.068
same,promoter activity interaction Z-score,[2]; [21],-0.293 ± 0.013
same,promoter activity interaction Z-score,[2]; [22],-0.184 ± 0.18
same,promoter activity interaction Z-score,[3]; [7],-0.312 ± 0.41
same,promoter activity interaction Z-score,[3]; [8],0.0814 ± 0.3
same,promoter activity interaction Z-score,[3]; [9],0.107 ± 0.54
same,promoter activity interaction Z-score,[3]; [10],-0.462 ± 0.18
same,promoter activity interaction Z-score,[3]; [11],-0.129 ± 0.58
same,promoter activity interaction Z-score,[3]; [12],0.219 ± 0.59
same,promoter activity interaction Z-score,[3]; [13],0.223 ± 0.2
same,promoter activity interaction Z-score,[3]; [14],-0.211 ± 0.02
same,promoter activity interaction Z-score,[3]; [15],-0.237 ± 0.057
same,promoter activity interaction Z-score,[3]; [16],-0.149 ± 0.12
same,promoter activity interaction Z-score,[3]; [17],-0.602 ± 0.36
same,promoter activity interaction Z-score,[3]; [18],-0.00876 ± 0.4
same,promoter activity interaction Z-score,[3]; [19],-1.9 ± 0.91
same,promoter activity interaction Z-score,[3]; [20],-1.77 ± 0.15
same,promoter activity interaction Z-score,[3]; [21],-2.39 ± 0.61
same,promoter activity interaction Z-score,[3]; [22],-1.36 ± 0.43
same,promoter activity interaction Z-score,[4]; [7],-0.978 ± 0.39
same,promoter activity interaction Z-score,[4]; [8],-0.301 ± 0.26
same,promoter activity interaction Z-score,[4]; [9],0.242 ± 0.41
same,promoter activity interaction Z-score,[4]; [10],-0.23 ± 0.61
same,promoter activity interaction Z-score,[4]; [11],-0.593 ± 0.31
same,promoter activity interaction Z-score,[4]; [12],-0.113 ± 0.0094
same,promoter activity interaction Z-score,[4]; [13],0.3 ± 0.32
same,promoter activity interaction Z-score,[4]; [14],0.424 ± 1.6
same,promoter activity interaction Z-score,[4]; [15],-1.1 ± 0.35
same,promoter activity interaction Z-score,[4]; [16],-0.572 ± 0.84
same,promoter activity interaction Z-score,[4]; [17],-0.82 ± 0.47
same,promoter activity interaction Z-score,[4]; [18],-0.24 ± 0.27
same,promoter activity interaction Z-score,[4]; [19],-2.27 ± 0.22
same,promoter activity interaction Z-score,[4]; [20],-1.34 ± 0.73
same,promoter activity interaction Z-score,[4]; [21],-1.46 ± 0.021
same,promoter activity interaction Z-score,[4]; [22],-1.76 ± 0.91
same,promoter activity interaction Z-score,[5]; [7],-0.189 ± 0.017
same,promoter activity interaction Z-score,[5]; [8],0.127 ± 0.11
same,promoter activity interaction Z-score,[5]; [9],0.138 ± 0.11
same,promoter activity interaction Z-score,[5]; [10],0.0742 ± 0.26
same,promoter activity interaction Z-score,[5]; [11],-0.0314 ± 0.05
same,promoter activity interaction Z-score,[5]; [12],0.331 ± 0.089
same,promoter activity interaction Z-score,[5]; [13],0.221 ± 0.14
same,promoter activity interaction Z-score,[5]; [14],0.0543 ± 0.37
same,promoter activity interaction Z-score,[5]; [15],0.0312 ± 0.095
same,promoter activity interaction Z-score,[5]; [16],0.0894 ± 0.086
same,promoter activity interaction Z-score,[5]; [17],0.0824 ± 0.045
same,promoter activity interaction Z-score,[5]; [18],0.2418 ± 0.00036
same,promoter activity interaction Z-score,[5]; [19],0.133 ± 0.093
same,promoter activity interaction Z-score,[5]; [20],0.303 ± 0.013
same,promoter activity interaction Z-score,[5]; [21],0.683 ± 0.014
same,promoter activity interaction Z-score,[5]; [22],1.13 ± 0.34
same,promoter activity interaction Z-score,[6]; [7],0.0553 ± 0.57
same,promoter activity interaction Z-score,[6]; [8],0.818 ± 0.39
same,promoter activity interaction Z-score,[6]; [9],0.166 ± 0.013
same,promoter activity interaction Z-score,[6]; [10],0.269 ± 0.96
same,promoter activity interaction Z-score,[6]; [11],-0.129 ± 0.34
same,promoter activity interaction Z-score,[6]; [12],0.688 ± 0.72
same,promoter activity interaction Z-score,[6]; [13],-0.187 ± 0.52
same,promoter activity interaction Z-score,[6]; [14],0.868 ± 0.14
same,promoter activity interaction Z-score,[6]; [15],0.388 ± 0.25
same,promoter activity interaction Z-score,[6]; [16],-0.396 ± 0.26
same,promoter activity interaction Z-score,[6]; [17],-0.151 ± 1.6
same,promoter activity interaction Z-score,[6]; [18],-0.374 ± 0.68
same,promoter activity interaction Z-score,[6]; [19],-1.44 ± 0.11
same,promoter activity interaction Z-score,[6]; [20],-0.24 ± 0.18
same,promoter activity interaction Z-score,[6]; [21],-0.656 ± 0.49
same,promoter activity interaction Z-score,[6]; [22],0.133 ± 0.45
